# Reference: PubChem BioAssay (NCI)
# Values joined by “and” are separate entries in the source; they are usually repeats but may differ in a detail not shown here. Equal entries are not always repeated. About 83,000 compounds went through this panel and 20% of them were active in at least one assay; those are over-represented in the sample as a whole.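 96-well plates, one dose, 48 hours. Percent growth reported; active if below 10.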 Active and inactive are the calls of the source.
# What was measured:
# Assay in all cases: NCI-60 one-dose screen, 48 h (100 = growth as untreated, 0 = no growth, -100 = all killed)
# NCI-H23 lung = conditions: 10 µM unless noted
# NCI-H226 lung = conditions: 10 µM unless noted
# NCI-H322M lung = conditions: 10 µM unless noted
# HOP-62 NSCLC = conditions: 10 µM unless noted
# NCI-H460 lung = conditions: 10 µM unless noted
# HOP-92 NSCLC = conditions: 10 µM
# NCI-H522 lung = conditions: 10 µM
# A549/ATCC NSCLC = conditions: 10 µM unless noted
# 786-0 renal = conditions: 10 µM unless noted
# COLO 205 colon = conditions: 10 µM unless noted
# DU-145 prostate = conditions: 10 µM unless noted
# K-562 leukemia = conditions: 10 µM unless noted
# MALME-3M melanoma = conditions: 10 µM unless noted
# MDA-MB-231 breast = conditions: 10 µM unless noted
# RXF 393 renal = conditions: 10 µM unless noted
# SF-268 CNS = conditions: 10 µM unless noted
# SF-295 CNS = conditions: 10 µM unless noted
# SF-539 CNS = conditions: 10 µM unless noted
# UACC-257 melanoma = conditions: 10 µM unless noted
# M14 melanoma = conditions: 10 µM unless noted
SMILES,growth (NCI-H23 lung),growth (NCI-H226 lung),growth (NCI-H322M lung),growth (HOP-62 NSCLC),growth (NCI-H460 lung),growth (HOP-92 NSCLC),growth (NCI-H522 lung),growth (A549/ATCC NSCLC),growth (786-0 renal),growth (COLO 205 colon),growth (DU-145 prostate),growth (K-562 leukemia),growth (MALME-3M melanoma),growth (MDA-MB-231 breast),growth (RXF 393 renal),growth (SF-268 CNS),growth (SF-295 CNS),growth (SF-539 CNS),growth (UACC-257 melanoma),growth (M14 melanoma)
CCCCOc1ccc(Nc2cc(Cl)ccc2C(=O)O)cn1,103% (inactive) and 92.9% (inactive),109% (inactive) and 97.5% (inactive),110% (inactive) and 105% (inactive),88.4% (inactive) and 90% (inactive),104% (inactive) and 99% (inactive),74.8% (inactive),46.4% (inactive) and 98.2% (inactive),96.5% (inactive) and 98.1% (inactive),92% (inactive),119% (inactive) and 103% (inactive),120% (inactive) and 121% (inactive),107% (inactive) and 108% (inactive),140% (inactive) and 121% (inactive),113% (inactive) and 111% (inactive),130% (inactive) and 104% (inactive),111% (inactive) and 107% (inactive),108% (inactive) and 109% (inactive),99.1% (inactive) and 97.7% (inactive),111% (inactive) and 98.2% (inactive),101% (inactive) and 107% (inactive)
CCCCOC(=O)/C=C\C(=O)NC(N)=O,85.7% (inactive),96.6% (inactive),96.4% (inactive),95.1% (inactive),101% (inactive),–,-30.6% (active),95.8% (inactive),97.4% (inactive),87.7% (inactive),91.1% (inactive),82.3% (inactive),92.3% (inactive),75.5% (inactive),-13.6% (active),96.6% (inactive),103% (inactive),95.7% (inactive),77.8% (inactive),92.1% (inactive)
O=[N+]([O-])c1cccc(SSc2cccc([N+](=O)[O-])c2)c1,98.8% (inactive),106% (inactive),116% (inactive),89.8% (inactive),109% (inactive),–,96.8% (inactive),100% (inactive),103% (inactive),82.1% (inactive),112% (inactive),94.3% (inactive),97.2% (inactive),95.4% (inactive),123% (inactive),106% (inactive),108% (inactive),102% (inactive),110% (inactive),94.2% (inactive)
O=C1CSC2=NCCN12,87.7% (inactive) and 90% (inactive),102% (inactive) and 85.5% (inactive),102% (inactive) and 94.5% (inactive),90.9% (inactive) and 95.9% (inactive),96.3% (inactive) and 99.3% (inactive),–,59.3% (inactive) and 99.1% (inactive),92.9% (inactive) and 113% (inactive),80.7% (inactive) and 61.7% (inactive),104% (inactive) and 127% (inactive),111% (inactive) and 107% (inactive),74.2% (inactive) and 76.4% (inactive),91.7% (inactive) and 120% (inactive),104% (inactive) and 103% (inactive),81.5% (inactive) and 98.4% (inactive),97.4% (inactive) and 96.9% (inactive),102% (inactive) and 81% (inactive),94.3% (inactive) and 91.7% (inactive),71.9% (inactive) and 103% (inactive),90.1% (inactive) and 91.6% (inactive)
O=C(Cc1ccccc1)c1ccc(O)c(Cl)c1,24% (inactive),83.7% (inactive),80% (inactive),70.4% (inactive),32.3% (inactive),–,10.3% (inactive),96.4% (inactive),26.8% (inactive),55.4% (inactive),18.5% (inactive),21.4% (inactive),50.2% (inactive),49.8% (inactive),41.7% (inactive),41.7% (inactive),47.8% (inactive),32.9% (inactive),66.7% (inactive),30.1% (inactive)
CCCCCCCCCCCCCCCCC(C(=O)O)C(O)(CC(=O)O)C(=O)O (stereo not given),105% (inactive) and -38.2% (active),107% (inactive) and -23.4% (active),120% (inactive) and 20% (inactive),102% (inactive) and -2.31% (active),105% (inactive) and 4.08% (active),–,90% (inactive) and -32.5% (active),106% (inactive) and 12.6% (inactive),99.7% (inactive) and 0.749% (active),114% (inactive) and -53.4% (active),124% (inactive) and -1.43% (active),90.9% (inactive) and 1.15% (active),108% (inactive) and -8.6% (active),126% (inactive) and 14.1% (inactive),98.4% (inactive) and 9.56% (active),116% (inactive) and 10% (inactive),15.4% (inactive),109% (inactive) and -20.3% (active),115% (inactive) and 18.2% (inactive),102% (inactive) and -34.8% (active)
